This is an account of results in PubChem BioAssay (NCATS).

A short description of test [1]: qHTS Screen of the MIPE 4.0 Collection Against Ewings Sarcoma (TC32) (AID 1259256). Note: nearly all actives have a fitted effect of over 45% in size. The essentials: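 Compound titrations go onto adherent log-phase cells 4 h after seeding, incubate 48 h at 37C, then CellTiter-Glo luminescence reports viability relative to DMSO and cell-free controls.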
(Quantitative high-throughput screening tests each substance at several concentrations.)

A short description of test [2]: P-glycoprotein substrates identified in KB-8-5-11 adenocarcinoma cell line, qHTS therapeutic library screen (AID 1346987). Note: nearly all actives have a fitted effect of over 65% in size. The procedure, abridged:
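P-gp-mediated resistance screen: KB-8-5-11 cells treated 72 h with compounds in dose-response. CellTiter-Glo viability.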

Test [3] is described as follows: NS1 protein of Zika virus - qHTS assay to identify small molecule inhibitors in human HEK 293 cells (AID 1347053). Note: nearly all actives have a fitted effect of over 55% in size. The essentials:
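Inhibition of NS1 expression was scored in HEK 293 cells given compound 1 h ahead of MR766 virus (MOI = 0.5). Following 24 h at 37 C, two anti-NS1 antibodies generated a TR-FRET signal, scaled between uninfected and infected controls.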

A short description of test [4]: qHTS of pediatric cancer cell lines to identify multiple opportunities for drug repurposing: Primary screen for DAOY cells (AID 1347090). Note: nearly all actives have a fitted effect of over 55% in size. The essentials: (§1)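 Eight- or eleven-point concentration series, 48 h treatment at 37 degrees C in growth media; readout CellTiter-Glo luminescence. Potency and efficacy were taken from the concentration-response curves.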
Test [5] in a line: qHTS of pediatric cancer cell lines to identify multiple opportunities for drug repurposing: Primary screen for SJ-GBM2 cells (AID 1347091). The procedure, abridged:
as §1

Test [6] in a line: qHTS of pediatric cancer cell lines to identify multiple opportunities for drug repurposing: Primary screen for A673 cells (AID 1347092). Note: nearly all actives have a fitted effect of over 45% in size. The essentials: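 Luminescence from CellTiter-Glo, taken after 15 min at room temperature, served as the proxy for metabolically active cells following 48 h treatment. Both potency and efficacy were taken from curves fitted to the titration data.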

The nature of test [7]: qHTS of pediatric cancer cell lines to identify multiple opportunities for drug repurposing: Primary screen for SK-N-MC cells (AID 1347093). The procedure, abridged:
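Metabolically active cells were quantified by ATP-dependent luminescence (CellTiter-Glo, 15 min at room temperature) following 48 h treatment. Cells had been plated at 500-1,000 per well and settled for 5 h beforehand.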

A short description of test [8]: qHTS of pediatric cancer cell lines to identify multiple opportunities for drug repurposing: Primary screen for BT-37 cells (AID 1347094). The essentials:
(§2)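 Phenotypic viability qHTS, 48 h compound exposure, CellTiter-Glo luminescence read-out; multi-concentration dosing so that potency and efficacy derive directly from the primary screen's curves.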

Test [9] can be described thus: qHTS of pediatric cancer cell lines to identify multiple opportunities for drug repurposing: Primary screen for NB-EBc1 cells (AID 1347095). The procedure, abridged:
as §2

A short description of test [10]: qHTS of pediatric cancer cell lines to identify multiple opportunities for drug repurposing: Primary screen for U-2 OS cells (AID 1347096). Note: nearly all actives have a fitted effect of over 50% in size. The essentials:
(§3)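 Cells (500-1,000/well) in growth media were settled 5 h at 37 degrees C, then given compounds for 48 h. Viability was read as CellTiter-Glo luminescence. Primary runs used MIPE at 11 points (0.78 nM-46 µM) and NPC at 8 points (0.59 nM-46 µM); follow-ups used 11 points.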

The nature of test [11]: qHTS of pediatric cancer cell lines to identify multiple opportunities for drug repurposing: Primary screen for Saos-2 cells (AID 1347097). Note: nearly all actives have a fitted effect of over 40% in size. The procedure, abridged:
as §2

Test [12] is described as follows: qHTS of pediatric cancer cell lines to identify multiple opportunities for drug repurposing: Primary screen for SK-N-SH cells (AID 1347098). Note: nearly all actives have a fitted effect of over 65% in size. The procedure, abridged: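 Cells (500-1,000/well) rested 5 h, then received compounds for 48 h; metabolically active cells were measured by CellTiter-Glo luminescence. Final concentrations spanned up to 46 µM (MIPE, 11-point) or 0.59 nM-46 µM (NPC, 8-point) in primary screens, 11-point in follow-ups.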

Test [13] is described as follows: qHTS of pediatric cancer cell lines to identify multiple opportunities for drug repurposing: Primary screen for NB1643 cells (AID 1347099). Note: nearly all actives have a fitted effect of over 50% in size. The procedure, abridged:
as §2

A short description of test [14]: qHTS of pediatric cancer cell lines to identify multiple opportunities for drug repurposing: Primary screen for LAN-5 cells (AID 1347100). The procedure, abridged: as §3
Test [15] in a line: qHTS of pediatric cancer cell lines to identify multiple opportunities for drug repurposing: Primary screen for TC32 cells (AID 1347089). Note: nearly all actives have a fitted effect of over 60% in size. The procedure, abridged:
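qHTS, TC32, 48 h drug treatment, CellTiter-Glo luminescence as a proxy for metabolically active cells; primary top concentration 46 µM (MIPE 11-pt, NPC 8-pt); confirmatory 11-pt.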

The structures appear in SMILES notation. Several values for one entry are separate records, joined by “and”; a condition that tells them apart may be missing. Equal values may be shown once. Inconclusive results are not listed. Activity calls are given as the source filed them. Calls come from the whole dose curve; as a rule, active = well fitted curve in the direction sought with a large enough effect; inconclusive = small, poorly fitted or top-dose-only effect, or another doubt; inactive = no such curve, though single readings can be large; an effect the other way counts as inactive or inconclusive.
Potency is the fitted concentration of half-maximal effect.

With `CC(C)(O)[C@H]1CC[C@@](C)([C@H]2[C@@H](O)C[C@@]3(C)[C@@H]4C[C@H](O[C@@H]5O[C@H](CO)[C@@H](O)[C@H](O)[C@@H]5O)[C@H]5C(C)(C)[C@@H](O[C@@H]6OC[C@@H](O)[C@H](O)[C@@H]6O)CC[C@@]56C[C@@]46CC[C@]23C)O1`, the Potency entry in test [1], in test [2], in [3], in test [4], in [5] and in [6] was “inactive” throughout. The Potency entry in [7], in [8], in test [9], in test [10], in test [11] and in [12] was “inactive” throughout. Besides, the Potency entry in test [13] and in test [14] was “inactive” in each case.

As for `OCCNC1CCCc2c1[nH]c1ccc(-c3ccccc3)cc21` (stereo not given), the Potency in test [1] is 18.7 µM (active); in test [2], 6.51 µM (active); in test [3], 20.9 µM (active); in [5], 23.5 µM (active); in test [6], 23.5 µM (active); in test [8] it was 24.3 µM (active). In addition, the Potency in [11] was 18.7 µM (active); in test [14], 26.4 µM (active). Besides, the Potency result in test [4] and in test [13] was “inactive” each time.

As to `O=c1[nH]c(=O)n([C@H]2C[C@@H](O)[C@@H](CO)O2)cc1F`, the Potency in test [1] is 0.059 µM (active); in [2], 1.66 µM (active); in [3], 0.833 µM (active); in [15], 930 nM (active); in [6] it was 1.87 µM (active); in test [7], 16600 nM (active). The Potency was 0.685 µM (active) in test [8]; 18.7 µM (active) in test [10]; 5.9 µM (active) in test [11]; 14.8 µM (active) in test [13]; 1.32 µM (active) in [14]. Besides, in test [12], the Potency result is “inactive”.

For the compound `CCS(=O)(=O)Nc1ccc2[nH]c(O)c(C(=Nc3ccc(CN4CCCCC4)cc3)c3ccccc3)c2c1`, the Potency in [1] was 0.0833 µM (active); in test [3], 18.7 µM (active); in test [15], 131 nM (active); in test [6], 0.59 µM (active); in test [7] it was 118 nM (active); in test [8], 27.3 µM (active). For the same compound, the Potency in test [9] was 187 nM (active); in test [10], 5.9 µM (active); in test [11], 0.662 µM (active); in test [12], 1.21 µM (active); in [13], 0.118 µM (active); in test [14], 0.0372 µM (active). The Potency entry in [2] is “inactive”.

Consider `Cc1nc(NC(=O)N2CCC[C@@H]2C(N)=O)sc1-c1ccnc(C(C)(C)C(F)(F)F)c1`, for which the Potency was 6.62 µM (active) in test [1]; 6.62 µM (active) in [2]; 7.43 µM (active) in test [4]; 5.9 µM (active) in test [5]; 9.35 µM (active) in test [6]; 59 nM (active) in test [7]. Also, the Potency is 1480 nM (active) in test [9], 9.35 µM (active) in test [13] and 5.9 µM (active) in test [14]. Further, the Potency result in test [3] and in test [10] was “inactive” throughout.

Take `COc1cc2c(Nc3ccc(Cl)c(Cl)c3F)ncnc2cc1OCC1C[C@@H]2CN(C)C[C@H]2C1`: the Potency is 13.2 µM (active) in test [1]; 18.7 µM (active) in test [2]; 7.43 µM (active) in test [5]; 0.935 µM (active) in [6]; 2960 nM (active) in test [7]; 24.3 µM (active) in test [8]. Further, the Potency in test [9] was 16600 nM (active); in test [10] it was 18.7 µM (active); in test [11], 16.6 µM (active); in [12], 12.1 µM (active); in [13], 14.8 µM (active); in test [14], 11.8 µM (active). Moreover, the Potency entry in [3] was “inactive”.

Take `COC[C@H](NC(=O)c1cnc(C)s1)C(=O)N[C@@H](COC)C(=O)N[C@@H](Cc1ccccc1)C(=O)[C@@]1(C)CO1`: the Potency in test [1] is 0.148 µM (active); in test [2] it was 3.72 µM (active); in test [3], 1.18 µM (active); in [5], 0.0662 µM (active); in test [6], 0.0935 µM (active); in test [7], 29.6 nM (active). For the same compound, the Potency was 0.273 µM (active) in test [8]; 83.3 nM (active) in [9]; 0.372 µM (active) in test [10]; 0.662 µM (active) in test [11]; 0.541 µM (active) in test [12]; 0.132 µM (active) in [13]. Moreover, the Potency in test [14] is 0.132 µM (active).

In the case of `OCC(O)C(O)C(O)CO` (stereo not given), the Potency result in [1], in [2], in [3], in test [4], in test [5] and in test [6] was “inactive” in each case. For the same compound, the Potency result in [7], in test [8], in test [9], in [10], in [11] and in test [13] was “inactive” in each case. In addition, the Potency entry in test [14] was “inactive”.

Regarding `CC(C)n1cnc2c(NCCc3ccc(O)cc3)nc(-c3csc4ccccc34)nc21`, the Potency is 4.18 µM (active) in test [1]; 20.9 µM (active) and 20.6 µM (active) in [2]; 26.4 µM (active) in [3]; 11.8 µM (active) in test [4]; 1.18 µM (active) in [6]; 3320 nM (active) in [7]. The Potency in test [11] is 14.8 µM (active); in test [12] it was 4.29 µM (active); in test [13], 3.32 µM (active). The Potency result in test [10] is “inactive”.

Take `COc1cc(C[C@@H](CO)[C@H](CO)Cc2ccc(O)c(OC)c2)ccc1O`: the Potency in test [1] was 0.372 µM (active); in [4], 0.469 µM (active); in test [6], 0.187 µM (active); in [7], 209 nM (active); in test [8], 3.85 µM (active); in [11] it was 5.9 µM (active). In addition, the Potency is 1.71 µM (active) in [12], 0.59 µM (active) in test [13] and 2.35 µM (active) in test [14]. The Potency entry in test [2] and in [3] was “inactive” in each case.

Consider `COc1cc(N2CCC(C(N)=O)CC2)ccc1Nc1nc(N)c(Cl)c(Nc2ccccc2S(=O)(=O)C(C)C)n1`, for which the Potency was 6.62 µM (active) in test [1]; 2620 nM (active) in [15]; 1.18 µM (active) in test [6]; 132 nM (active) in test [7]; 743 nM (active) in test [9]; 0.526 µM (active) in test [13]. Besides, the Potency in test [14] is 0.235 µM (active). For the same compound, the Potency entry in test [2], in test [5], in [8] and in test [10] was “inactive” throughout.

Turning to `CCN(CC)Cc1ccc2cc(COC(=O)Nc3ccc(C(=O)NO)cc3)ccc2c1`, the Potency is 0.662 µM (active) in test [1]; 7.43 µM (active) in test [2]; 5870 nM (active) in test [15]; 2.96 µM (active) in test [4]; 0.743 µM (active) in test [5]; 1.48 µM (active) in [6]. Also, the Potency in [7] is 833 nM (active); in test [8], 1.93 µM (active); in test [9], 833 nM (active); in test [10], 3.72 µM (active); in test [11], 0.935 µM (active); in test [12] it was 1.52 µM (active). Also, the Potency was 1.18 µM (active) in [13] and 0.526 µM (active) in [14].
